Assay outcomes from PubChem BioAssay.
Only some compounds are listed: those with a hit (about 21% of all), similar ones and a draw of the others.
ELG1 DNA repair = blocks ELG1-dependent DNA repair in HEK293T cells; Potency, µM (top dose mostly 46.1 µM), for the others: at the highest dose activity change, negative = inhibition, usual class: inhibitors; hit rate 2.3% among 330,000; HEK293T ELG1-luciferase reporter, luminescence, 16 h; DNA damage induced by 5-fluorouridine; also: potency is read from the fitted curve at half-maximal effect; nearly all actives have a fitted effect of over 55% in size
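Overnight (16 hr) co-exposure of 2,000 cells/well to 5-fluorouridine and compound at 37 °C preceded detection. Luciferase was quantified via ONE-Glo luminescence; loss of signal denotes inhibition.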
TDP1 cell noCPT = qHTS for Inhibitors of human tyrosyl-DNA phosphodiesterase 1 (TDP1): qHTS in cells in absence of CPT | DT40 Tdp1-/- hTDP1 cells, no CPT, ATP luminescence, 48 h | Potency, µM (highest dose often 46.2 µM), without a hit: top-dose activity change, negative = growth inhibition, actives largely listed as inhibitors | hit rate 15% among 420,000; also: potency is read from the fitted curve at half-maximal effect; nearly all actives have a fitted effect of over 55% in size
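Growth of hTDP1-complemented DT40 Tdp1-knockout cells is measured by ATP luminescence after at least 48 hr compound exposure at 37 °C, with DMSO substituting for the 20 nM CPT used in the parallel screen.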
Gal4-VP16 FLuc = counter-screen for ROR gamma inhibitors: Gal4-VP16 reporter. Drosophila S2 Gal4-VP16 UAS-luciferase, luminescence, 20 h. Potency, µM (doses to about 53.6 µM), for the others: at the top dose activity, negative = inhibition, hits mostly inhibitors. hit rate 3.5% among 310,000. AID 2546;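 also: Gal4-VP16 expression switched on by copper sulfate through the metallothionein promoter; potency is read from the fitted curve at half-maximal effect; nearly all actives have a fitted effect of over 50% in size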
TDP1 cell CPT = DT40-hTDP1 cell growth loss with CPT; chicken DT40 Tdp1-/-;hTDP1 cells + 20 nM CPT, ATP luminescence, 48 h; Potency, µM (doses to about 46.2 µM), inactives show top-dose activity change, negative = growth inhibition, usual class: inhibitors; hit rate 12% among 420,000; AID 686979; also: potency is read from the fitted curve at half-maximal effect; nearly all actives have a fitted effect of over 55% in size
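Chicken DT40 Tdp1-/- cells complemented with human TDP1, 400 cells/well, exposed to compounds plus 20 nM camptothecin for at least 48 h at 37 C; viability read as ATP content by CellTiter-Glo luminescence.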
RORgamma inh = inhibitors of mouse ROR gamma transcriptional activity; AID 2551; hit rate 5.4% among 310,000; P51450; Potency, µM (series often up to 53.6 µM), without a hit: at the top dose activity change, negative = inhibition, actives largely listed as inhibitors; Drosophila S2 Gal4-RORgamma UAS-luciferase reporter, 20 h; also: potency is read from the fitted curve at half-maximal effect; nearly all actives have a fitted effect of over 60% in size
Target sequence (P51450 whole entry, looked up, the tested form may be a part): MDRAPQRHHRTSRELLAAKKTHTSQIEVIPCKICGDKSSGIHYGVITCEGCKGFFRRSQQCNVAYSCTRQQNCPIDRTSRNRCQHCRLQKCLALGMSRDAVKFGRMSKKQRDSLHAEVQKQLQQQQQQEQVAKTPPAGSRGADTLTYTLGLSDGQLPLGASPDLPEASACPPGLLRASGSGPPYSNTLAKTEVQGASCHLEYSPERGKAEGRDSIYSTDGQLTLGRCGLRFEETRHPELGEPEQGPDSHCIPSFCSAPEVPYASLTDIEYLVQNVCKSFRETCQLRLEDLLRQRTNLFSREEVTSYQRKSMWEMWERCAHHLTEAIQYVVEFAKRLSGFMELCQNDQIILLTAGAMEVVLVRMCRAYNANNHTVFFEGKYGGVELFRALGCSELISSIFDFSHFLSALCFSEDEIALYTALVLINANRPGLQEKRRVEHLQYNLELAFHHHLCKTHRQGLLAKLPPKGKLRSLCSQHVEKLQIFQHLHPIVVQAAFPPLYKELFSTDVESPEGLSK
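Read-out: Photinus luciferase luminescence; inhibitors lower reporter signal. Insect Schneider cells with Gal4-ROR gamma fusion under metallothionein promoter, UAS reporter; 700 uM final copper sulfate induction, 20 hr, ambient temperature.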
IL-1B inflam inh = blocks inflammasome-driven IL-1 beta release; THP-1 LPS/ATP IL-1B secretion, AlphaLISA, 16 h; stronger effect = lower value; activity change, % at 57.5 µM; hit rate 4.7% among 360,000; in the data active = activity change below about -50%; inconclusive = mostly about -30% to -49%
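Secreted IL-1B measured by AlphaLISA bead assay after 16 h compound exposure of THP-1 cells; compounds (final up to 57.5 uM) added 1 h before LPS (250 ng/mL) and ATP (1.25 mM) stimulation; lower signal means less secretion.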
* marks the source's active call; other numbers are inactive results; i = inactive; ? = inconclusive; . = no result shown; [ ] = remark or other dose. Unless noted, calls follow the shape of the dose curve; as a rule, active = well fitted curve in the direction sought with a large enough effect; inconclusive = small, poorly fitted or top-dose-only effect, or another doubt; inactive = no such curve, though single readings can be large; an effect the other way counts as inactive or inconclusive. % is scaled to controls: 0 for no effect and ±100 for the full control effect.

SMILES	ELG1 DNA repair	TDP1 cell noCPT	Gal4-VP16 FLuc	TDP1 cell CPT	RORgamma inh	IL-1B inflam inh
CCOc1ccc(N2CC(C(=O)Nc3cccc(C(=O)NC4CC4)c3)CC2=O)cc1 (stereo not drawn)	2.9%	4.1%	.	-1.1%	.	6.4
CC(C)C(=O)NC(=S)Nc1ccc(CN2CCOCC2)cc1	15.5%	15.4%	-9.5%	5.0%	?	13.5
CCn1cc(CN2CCCC(C(=O)Nc3cccc(-n4cccn4)c3)C2)c(C)n1 (stereo not drawn)	-2.9%	-5.1%	0.2%	-2.5%	-1.8%	8.7
Cc1cc(-c2ccccc2)n(-c2cc(N/N=C/c3ccccc3O)ncn2)n1	?	3.26µM*	5.62µM*	4.61µM*	11.2µM*	49.5
Cc1ccc(N(C(=O)CNC(=O)c2cccs2)C(C(=O)NC2CCCC2)c2ccncc2)cc1 (stereo not drawn)	-5.2%	-16.5%	-11.6%	-1.3%	16.5%	6.8
CC(=O)N1CCN(C(=O)CCN(c2ccccc2)S(=O)(=O)c2ccc(C)cc2)CC1	10.4%	-22.7%	.	3.5%	.	3.9
O=C(O)/C=C/c1cn(-c2ccccc2)nc1-c1ccc2c(c1)OCCO2	?	?	-1.8%	-12.7%	?	25.7
O=C1c2ccccc2C(=O)N1CCCc1nc2ccccc2c(=O)n1Cc1ccco1	?	16.4µM*	2.1%	20.6µM*	-2.8%	-1.8
C=CCNC(=O)c1c(N)n(-c2ccc3c(c2)OCO3)c2nc3ccccc3nc12	6.5%	13µM*	1.2%	11.6µM*	-0.8%	17.8
CCOC(=O)C[C@@H]1OC2CCCCC2N1S(=O)(=O)c1ccc(C)cc1 (stereo partly drawn)	.	?	.	25.9µM*	.	14.2
COc1ccc(S(=O)(=O)NCCc2nnc3ccc(SCc4cccnc4)nn23)cc1	5.2%	-4.4%	-3.9%	-4.0%	6.1%	-15.7
CN(C)C(=O)c1ccc(-c2nc(NCc3cccs3)c3ccccc3n2)cc1	.	?	4.0%	?	?	.
CC(Oc1ccc2ccc(=O)oc2c1)C(=O)N1CCOCC1 (stereo not drawn)	17.9%	-17.1%	.	12.2%	.	-5.8
CCOc1ccc(NS(=O)(=O)c2ccc(NC(=S)NC(=O)C(C)C)cc2)cc1	-15.1%	?	4.3%	20.6µM*	-23.0%	12.4
Cc1ccc(OCc2cc(C(=O)N3CCc4sccc4C3)no2)cc1C	0.0%	-5.4%	-15.3%	-14.2%	29.2%	i
CCN(CC)S(=O)(=O)c1ccc(Oc2ccccc2OC)cc1	?	?	-7.3%	18.4µM*	18.7%	0.0
Cc1cccc(C)c1NC(=O)CN1CCC(Cc2ccccc2)CC1	.	13µM*	.	20.6µM*	.	17.7
Cc1ccccc1N/C(SCc1ccc(Cl)cc1)=C(/C#N)C(=O)NCc1ccco1	?	?	-7.4%	-14.1%	-41.0%	-15.6
CCC(CC)c1nn2c(=O)cc(COc3ccc(NC(=O)c4ccccc4C)cc3)nc2s1	.	2.31µM*	.	?	.	.
COc1ccccc1-c1ccc(C(=O)NCCN2CCOCC2)c(N2CCN(c3ccccc3F)CC2)n1	.	-24.0%	.	2.9%[9.04 µM]	.	.
COc1ccccc1NS(=O)(=O)c1cccc(C(=O)N2CCN(C(=O)c3ccco3)CC2)c1	15.6%	8.0%	.	9.7%	.	-2.9
COc1ccc(C=C2c3ccccc3C(=O)c3ccccc32)c(OC)c1	23.1µM*	.	-3.0%	.	-20.7%	.
CCc1ccc(-n2nc(CO)c(C(=O)NCCCCc3ccccc3)n2)cc1	.	-17.9%	.	7.1%	.	.
Cn1c(=O)c2cc(C(=O)NC3CCCCCC3)sc2c2ccccc21	.	18.4µM*	.	?	.	.
Cc1noc(C)c1S(=O)(=O)N(CC(=O)NC1CCCC1)c1ccc(C(C)C)cc1	?	-17.5%	0.4%	-14.4%	-24.9%	2.6
SMILES	ELG1 DNA repair	TDP1 cell noCPT	Gal4-VP16 FLuc	TDP1 cell CPT	RORgamma inh	IL-1B inflam inh
CC(=O)Nc1cccc(-c2csc(Nc3ccc(C)cn3)n2)c1	?	?	-29.3%	-28.5%	-34.9%	-100.3*
CCOc1ccccc1NC(=O)CSc1nc2c(c(=O)n1C)SC(C)C2 (stereo not drawn)	?	?	2.5%	?	-0.1%	-14.3
COc1ccc(-c2cc(C(=O)N/N=C/c3ccc4c(c3)OCO4)c3ccccc3n2)c(OC)c1	?	1.84µM*	-1.5%	9.2µM*	-17.4%	-17.2
CCOc1cccc(/C=N/NC(=O)c2ccc3c(c2)OCCO3)c1O	?	4.11µM*	0.631µM*	2.59µM*	0.398µM*	62.0
CCCc1nc2ccc(C)cn2c1Cc1cccc(Cl)c1	.	16.4µM*	.	?	.	2.1
CCOC(=O)c1c(-c2ccc(C)cc2)csc1NC(=O)c1nc(SC(C)C)ncc1Cl	.	3.8%	.	-0.3%	.	.
CC1(c2ccccc2)NC(=O)N(CC(=O)Nc2ccccc2C(=O)N2CCCCC2)C1=O (stereo not drawn)	13.3%	-20.1%	.	1.5%	.	8.9
CC1(C)Oc2ccc3ccc(=O)oc3c2C[C@H]1O[C@@H]1O[C@H](CO)[C@@H](O)[C@H](O)[C@H]1O	?	1.7%	.	-11.7%	.	59.3
CC(C)(CO)NCc1ccc(Br)cc1	1.0%	?	-8.4%	20.6µM*	8.5%	-4.5
Cc1ccc(-c2cc(=O)c3cc(C)ccc3[nH]2)cc1	?	3.66µM*	15.8µM*	5.17µM*	10µM*	56.9
COc1cccc(OCc2cc(C(=O)N3CCN(C(C)=O)CC3)no2)c1	?	1.9%	5.2%	-6.5%	6.7%	-1.8
COc1ccc(CC(=O)N2CCN(c3ccc(C4=NNC(=O)CC4C)cc3)CC2)cc1 (stereo not drawn)	-3.2%	?	-7.8%	?	43.8%	-7.6
COc1ccc(-c2cc(C(=O)N3CCN(c4ccccc4OC)CC3)no2)cc1OC	-15.6%	20.6µM*	-1.4%[10 µM]	-14.6%	33.1%	-7.5
CC1CN(CC(=O)NCCC2COc3ccccc3O2)Cc2cc(Cl)ccc2O1 (stereo not drawn)	.	-22.7%	.	5.5%[9.04 µM]	.	.
COc1ccc(C[C@H]2c3cc(O)c(OC)cc3CC[N+]2(C)[O-])cc1O (stereo partly drawn)	-6.4%	20.6µM*	2.7%	?	10.3%	-17.0
CCN(CC)S(=O)(=O)c1cc(-c2nnc(-c3ccc(Br)cc3)o2)ccc1Br	?	9.2µM*	25.7%	14.6µM*	41.3%	?
CC(C)CCNC(=O)C1CCN(C(=O)N2CCOc3ccc(Cl)cc32)CC1	.	?	.	25.9µM*	.	.
CCc1ncc(CN2CCCC(C(=O)Nc3cccc(-c4ccc(F)cc4)c3)C2)cn1 (stereo not drawn)	-20.4%	16.4µM*	1.5%	23.1µM*	?	-12.4
O=Cc1ccc(O)c(O)c1	3.7%	-7.0%	-3.3%	-0.9%	-29.0%	-57.1*
